Source: PubChem BioAssay (EPA / NIEHS)
Inconclusive results are not listed. Active and inactive are the calls of the source. How the source made its calls: active means hit-call score of the fitted dose curve at least 0.9, where 1 is the maximum; inconclusive means response in the unintended direction; inactive means score below 0.9.

How the values were obtained:
[1] = target: Collagenase 3 (Homo sapiens) (UniProt P45452); assay: NVS_ENZ_hMMP13: NovaScreen (NVS) Enzymatic Assay for human Matrix Metalloproteinase-13 (MMP13) (AID 2283182)
How it was run: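 Recombinant MMP13 cleaving fluorescent substrate, cell-free, measured 1 h after dosing. Primary duplicate screen at 25 uM; actives tested in concentration-response up to 50 uM; loss of signal relative to DMSO.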

[2] = target: human Matrix Metalloproteinase-9 (MMP9), MMP9 (gene 4318) (UniProt P14780); assay: NVS_ENZ_hMMP9: NovaScreen (NVS) Enzymatic Assay for human Matrix Metalloproteinase-9 (MMP9) (AID 2283190);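 further: cell-free recombinant MMP9 protease activity read by fluorescent substrate signal; active means inhibition seen as loss of fluorescence signal versus DMSO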
human Matrix Metalloproteinase-9 (MMP9), MMP9 (gene 4318), sequence (P14780 whole entry, looked up): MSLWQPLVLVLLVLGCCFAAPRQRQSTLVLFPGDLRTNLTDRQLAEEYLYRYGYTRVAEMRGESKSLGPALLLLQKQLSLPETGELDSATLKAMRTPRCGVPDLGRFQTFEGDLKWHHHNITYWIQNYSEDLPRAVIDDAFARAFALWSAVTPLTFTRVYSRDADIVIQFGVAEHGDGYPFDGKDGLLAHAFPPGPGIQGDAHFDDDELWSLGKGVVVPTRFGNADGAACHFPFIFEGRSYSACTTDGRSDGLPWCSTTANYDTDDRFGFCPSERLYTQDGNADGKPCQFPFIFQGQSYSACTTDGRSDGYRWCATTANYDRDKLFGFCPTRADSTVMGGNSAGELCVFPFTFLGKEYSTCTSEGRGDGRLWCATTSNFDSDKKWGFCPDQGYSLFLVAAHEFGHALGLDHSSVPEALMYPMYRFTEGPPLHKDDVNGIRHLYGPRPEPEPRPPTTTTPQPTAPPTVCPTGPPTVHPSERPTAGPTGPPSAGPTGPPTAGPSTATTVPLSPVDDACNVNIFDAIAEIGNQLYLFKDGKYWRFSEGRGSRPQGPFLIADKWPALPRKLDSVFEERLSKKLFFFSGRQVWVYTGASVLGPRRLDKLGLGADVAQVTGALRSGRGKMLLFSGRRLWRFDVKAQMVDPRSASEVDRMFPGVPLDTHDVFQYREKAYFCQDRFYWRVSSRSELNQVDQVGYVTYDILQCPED
How it was run: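 Screening concentration 25 uM, duplicate wells, then dose series for confirmation. Cell-free enzymatic reaction measured by fluorescence intensity 1 h post-dosing; decreased signal versus DMSO taken as activity.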

[3] = target: human Esterase Plasma (ES), BCHE (gene 590) (UniProt P06276); assay: NVS_ENZ_hES: NovaScreen (NVS) Enzymatic Assay for human Esterase Plasma (ES) (AID 2283157)
human Esterase Plasma (ES), BCHE (gene 590), sequence (P06276 whole entry, looked up): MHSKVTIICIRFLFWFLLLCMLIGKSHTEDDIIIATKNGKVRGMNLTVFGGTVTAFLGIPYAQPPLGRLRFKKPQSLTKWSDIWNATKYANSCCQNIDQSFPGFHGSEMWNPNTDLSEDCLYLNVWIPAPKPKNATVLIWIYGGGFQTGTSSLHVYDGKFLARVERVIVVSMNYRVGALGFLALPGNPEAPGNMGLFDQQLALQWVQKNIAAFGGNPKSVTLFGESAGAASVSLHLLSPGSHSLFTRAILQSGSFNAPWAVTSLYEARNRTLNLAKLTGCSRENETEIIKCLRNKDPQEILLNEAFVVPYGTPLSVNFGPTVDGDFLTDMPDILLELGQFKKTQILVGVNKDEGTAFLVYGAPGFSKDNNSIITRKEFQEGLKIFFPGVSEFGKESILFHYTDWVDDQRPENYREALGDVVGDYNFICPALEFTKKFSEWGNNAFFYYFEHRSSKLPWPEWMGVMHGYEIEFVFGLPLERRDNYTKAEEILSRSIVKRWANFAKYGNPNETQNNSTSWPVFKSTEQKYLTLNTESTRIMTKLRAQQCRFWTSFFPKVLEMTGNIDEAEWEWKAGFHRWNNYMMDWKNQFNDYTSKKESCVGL
How it was run: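 Human plasma-derived enzyme, cell-free, colorimetric readout at 0.25 h. Primary screen 25 uM in duplicate; hits (e.g. ≥30% inhibition) rerun singleton up to 50 uM. DMSO = negative control/baseline.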

[4] = target: human Dual Specificity Protein Phosphatase 3 (DUSP3), DUSP3 (gene 1845) (UniProt P51452); assay: NVS_ENZ_hDUSP3: NovaScreen (NVS) Enzymatic Assay for human Dual Specificity Protein Phosphatase 3 (DUSP3) (AID 2283152);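 further: phosphatase activity of recombinant human DUSP3 on a fluorogenic substrate without cells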
human Dual Specificity Protein Phosphatase 3 (DUSP3), DUSP3 (gene 1845), sequence (P51452 whole entry, looked up): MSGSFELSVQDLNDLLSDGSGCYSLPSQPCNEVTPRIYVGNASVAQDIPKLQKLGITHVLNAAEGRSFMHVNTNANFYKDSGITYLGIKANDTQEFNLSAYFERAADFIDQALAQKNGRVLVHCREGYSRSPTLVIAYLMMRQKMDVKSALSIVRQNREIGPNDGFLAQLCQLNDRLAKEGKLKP
How it was run: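 Cell-free fluorescence-intensity enzyme activity assay with recombinant protein and substrate; loss of signal fitted relative to DMSO baseline. Primary screen in duplicate at 25 uM, actives then run in concentration series; measured 0 h after dosing.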

CCCCCCCCCCCCCCC
outcome [1]: inactive

CCCCC(CC)C(=O)O (stereo not given)
outcome [2]: inactive

CCCCc1oc2ccccc2c1C(=O)c1cc(I)c(OCCN(CC)CC)c(I)c1
outcome [3]: inactive

CCCCCCCCCCCCCCCC(=O)OC
AC50 [4]: 6.25 µM (active)

CN(C)CCOC(c1ccccc1)c1ccccc1
AC50 [3]: 11.4 µM (active)
